Shown are actives, neighbours in structure and some others; about 0.92% of the full set was active somewhere.
Rv3671c inh = Rv3671c serine protease inhibitors, primary screen, biochemical, fluorescence polarization, M. tuberculosis H37Rv; P9WHR9; inhibition, % at 5.96 µM; 0.048% of 320,000 active; in the data active means inhibition above about 38%;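 further: extracellular domain of Rv3671c used as enzyme; 0% = enzyme with DMSO and 100% = no enzyme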
FadD28 FP inh = inhibitors of FadD28 bisubstrate probe binding, primary screen, biochemical, fluorescence polarization, single point | 0.22% of 360,000 active | inhibition, % at 12.5 µM | AID 588549, 2011 | Mycobacterium tuberculosis FadD28 fatty-acid-AMP ligase; in the data active means inhibition above about 8.5%, passing the limit was not always enough
RecA splice inh = Mtb RecA intein splicing inhibitors, primary screen, biochemical, fluorescence, HTS | Protein RecA (Mycobacterium tuberculosis (strain ATCC 25618 / H37Rv)), P9WHJ3 | cell-free RecA intein splicing | inhibition, % (no concentration beside the values) | 0.75% of 290,000 active; in the data active means inhibition above about 30%;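 further: 0% = vehicle wells and 100% = reference inhibitor control wells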
Target sequence (P9WHJ3 whole entry, looked up, canonical isoform): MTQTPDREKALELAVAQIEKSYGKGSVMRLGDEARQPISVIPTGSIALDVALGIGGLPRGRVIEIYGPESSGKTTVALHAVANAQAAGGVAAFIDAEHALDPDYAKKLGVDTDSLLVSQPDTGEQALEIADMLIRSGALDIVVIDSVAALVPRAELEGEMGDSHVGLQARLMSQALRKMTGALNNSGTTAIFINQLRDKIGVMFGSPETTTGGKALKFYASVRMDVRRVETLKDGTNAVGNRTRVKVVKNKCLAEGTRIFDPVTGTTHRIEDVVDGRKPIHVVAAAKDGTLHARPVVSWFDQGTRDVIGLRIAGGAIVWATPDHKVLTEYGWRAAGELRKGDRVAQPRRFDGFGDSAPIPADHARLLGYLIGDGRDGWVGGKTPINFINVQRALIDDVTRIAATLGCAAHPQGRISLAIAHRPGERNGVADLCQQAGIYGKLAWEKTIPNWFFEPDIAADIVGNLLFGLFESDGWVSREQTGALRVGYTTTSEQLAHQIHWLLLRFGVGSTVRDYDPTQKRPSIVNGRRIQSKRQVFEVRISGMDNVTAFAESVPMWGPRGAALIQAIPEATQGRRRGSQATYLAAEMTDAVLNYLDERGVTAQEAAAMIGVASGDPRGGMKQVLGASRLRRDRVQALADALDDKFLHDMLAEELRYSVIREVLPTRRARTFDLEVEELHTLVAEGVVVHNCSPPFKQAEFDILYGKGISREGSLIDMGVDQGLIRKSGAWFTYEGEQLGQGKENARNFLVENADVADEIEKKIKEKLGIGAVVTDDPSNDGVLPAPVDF
Mtb UGM inh = M. tuberculosis UGM enzyme inhibitors, primary screen, biochemical, fluorescence polarization, single point | inhibition, % at 10 µM | 0.06% of 320,000 active | purified UGM, fluorescence polarization probe displacement | UDP-galactopyranose mutase (Mycobacterium tuberculosis (strain ATCC 25618 / H37Rv)), …; in the data active means inhibition above about 10%, passing the limit was not always enough
Mtb hypoxia rep = PubChem AID 1159583 | M. tuberculosis hypoxia-regulated fluorescent reporter, fluorescence | fluorescence inhibition, % (concentration not given with the values) | 0.1% of 300,000 active; in the data active means fluorescence inhibition mostly above about 23%, no sharp cut-off; inactive means mostly below about 17%
* = called active by the depositor; · = no result shown.

SMILES	Rv3671c inh	FadD28 FP inh	RecA splice inh	Mtb UGM inh	Mtb hypoxia rep
CCCSc1cc(NCCOC(C)=O)c([N+](=O)[O-])c2nonc12	-1	0	8	0	·
COc1ccccc1NC1=C(Cl)C(=O)OC1OC(=O)c1ccco1 (stereo not given)	-11	-2	41*	6	13
CCOc1cc(/C=C2\C(=N)N3N=C(S(=O)(=O)CC)SC3=NC2=O)ccc1OC(=O)c1ccco1	-2	-2	31*	-6	13
CN1CCc2c(sc(NC(=O)c3cc4cc([N+](=O)[O-])ccc4s3)c2C(N)=O)C1	·	·	-1	·	·
CCCCCCOc1ccc(C(=O)O)cc1	1	-4	0	1	-6
O=C(O)C(Cc1ccccc1)N1C(=O)/C(=C/C=C/c2ccco2)SC1=S (stereo not given)	·	39*	21	·	15
O=S(=O)(Cc1ccccc1)NCc1cccnc1	-1	0	0	4	-3
COCCNC(=O)C(=O)NN=C(C)CC(=O)Nc1cccnc1	·	·	·	·	-1
Cc1ccc(C(=O)NCCSCc2ccc(Cl)cc2Cl)cc1[N+](=O)[O-]	-25	17*	7	-1	2
CCC(/C=C1\Sc2ccc(OC)cc2N1CCO)=C\c1sc2ccc(OC)cc2[n+]1CCO	-459	-7	·	0	·
O=C(O)c1ccc(-n2c(=O)c3ccccc3c3ccccc3c2=O)cc1	-2	-1	32*	-2	·
CC(=O)c1ccc(Sc2nnnn2-c2ccccc2)c([N+](=O)[O-])c1	1	-1	31*	2	16
Cc1ccc(CN2CC(=O)N3C4c5cc(Cl)ccc5OCC4C(c4ccccc4)[C@]3(C)C2=O)cc1 (stereo not given in full)	·	·	·	·	-2
Cc1ccc(S(=O)(=O)Nc2c(C)n(C)n(-c3ccccc3)c2=O)cc1C(=O)OC(C)C(=O)c1ccccc1 (stereo not given)	·	-2	·	·	21*
Cn1cc(/C=C/c2cc[n+](C)cc2)c2cc(Cl)ccc21	-2	-3	-9	5	35*
CC1CC=CC2C1C(=O)N(Cc1ccccc1)C2c1ccc(C=Cc2ccccc2)cc1F (stereo not given)	·	·	·	·	6
O=C(NCCO)c1cc2ccccc2cc1O	-4	2	-18	2	3
CCc1[nH]nc2c1C(c1ccc(C)o1)C(C#N)=C(N)O2 (stereo not given)	4	-1	49*	-1	2
Cc1ccccc1OCCC(=O)NNC(=O)c1ccccc1F	2	-3	·	-1	33*
Cc1cc(C(=O)N/N=C/c2c(C)[nH]n(-c3ccccc3)c2=O)n[nH]1	-13	-1	55*	0	·
O=C(NCc1ccc(F)cc1)c1cccc2c1C(=O)c1ccc(N3CCC(Cc4ccccc4)CC3)cc1S2(=O)=O	-23	-2	·	33*	6
COC(=O)c1ccc(NC2=C(Cl)C(=O)OC2OC(=O)c2ccccc2)cc1 (stereo not given)	-9	-5	30*	3	14
Cc1[nH]n(-c2ccccc2)c(=O)c1C=NN1C(=O)c2cccc3cccc(c23)C1=O	·	·	·	·	-4
Cc1cnc(C(=O)OCC(=O)Nc2cccc3ccccc23)cn1	-5	-4	·	1	26*
CCCCCCOC(=O)c1ccccc1NC(=O)/C=C/C(=O)O	5	1	67*	3	2
SMILES	Rv3671c inh	FadD28 FP inh	RecA splice inh	Mtb UGM inh	Mtb hypoxia rep
CC(=O)OC1C(=O)[C@]2(C)C(O)CC3OC[C@@]3(OC(C)=O)C2C(OC(=O)c2ccccc2)[C@]2(O)CC(OC(=O)C(O)C(NC(=O)c3ccccc3)c3ccccc3)C(C)=C1C2(C)C (stereo not given in full)	·	·	·	·	-2
Cc1ccc(/C=C/C(=O)C2C(=O)c3ccccc3C2=O)cc1	-4	11*	8	0	-2
Cc1cccn2c(=O)c(C=C(C#N)C(=O)NC3CCS(=O)(=O)C3)c(N3CCC(C)CC3)nc12 (stereo not given)	·	·	·	·	10
CN1c2ccsc2C(=NNC(=O)c2c(F)cccc2F)CS1(=O)=O	·	·	·	·	19
COc1cc(/C=C2/C(=O)NN(c3cccc(Cl)c3)C2=O)cc(OC)c1O	-4	11*	9	-4	·
Cc1ccc(OCC(=O)NN=Cc2cccnc2)cc1	·	·	·	·	12
Nc1ccc(C2(c3ccc(N)cc3)c3ccccc3-c3ccccc32)cc1	-2	-2	·	6	50*
Oc1c(N=Nc2nn[nH]n2)ccc2ccccc12	·	30*	·	·	·
COc1cccc2c1C(=O)c1c(O)c3c(c(O)c1C2=O)CC(O)(C(=O)CO)CC3OC1CC(N(C)C)C(O)C(C)O1 (stereo not given)	·	65*	·	·	·
Cc1c(NC(=O)C=Cc2cn(-c3ccccc3)nc2-c2ccccc2)c(=O)n(-c2ccccc2)n1C	·	·	·	·	1
CCC(C)C1CN=C(N)N1CC1CCCCC1 (stereo not given)	·	·	·	·	-2
O=c1oc2cc(O)c(Cl)cc2c2ccccc12	4	-2	-4	1	6
Cn1c(-c2ccccc2)cc2c3no[n+]([O-])c3ccc21	-1	-1	-1	-3	47*
Cc1ccc(NC(=O)CN2C(=O)S/C(=C\c3cc(C)n(-c4cccc(C(=O)O)c4)c3C)C2=O)cc1	-17	43*	4	1	·
CC(C)(C)c1cc(C(=O)CCN2CCOCC2)cc(C(C)(C)C)c1O	-5	-2	30*	4	11
COC(=O)C1=C(c2cccc(OCc3ccccc3)c2)CC2CCC1N2C(=O)NNCc1ccccc1 (stereo not given)	·	·	·	·	11
COC(=O)c1sccc1NC(=O)C=Cc1ccc(Cl)cc1	·	·	·	·	2
Cc1ccc(C(=O)Oc2ccc([N+](=O)[O-])cc2)cc1S(=O)(=O)N1CCCCCC1	1	-5	30*	1	0
NC(=O)C1CC2(CC(c3cccc(NC(=O)C4CCC(=O)N4)c3)=NO2)CN1C(=O)COc1ccc(Cl)cc1 (stereo not given)	·	·	·	·	5
Nc1ccc(-c2nc3ccc(N)cc3[nH]2)cc1	7	14*	-14	2	3
Cc1ccc2nc(Cl)c3nnnn3c2c1	-6	-1	79*	0	·
CCC(Sc1ncnc2c1nnn2-c1ccc(F)cc1)C(=O)OC (stereo not given)	1	0	3	0	9
Oc1[nH]c2ccc(Br)cc2c1N=Nc1ccc(F)cc1	-1	-1	-10	18*	6
O=C(O)c1[nH]c2ccccc2c1C(c1c(F)cccc1Cl)c1c(C(=O)O)[nH]c2ccccc12	9	24*	3	0	13
CCCc1[nH]nc2c1C(c1ccc(OC(=O)N3CCOCC3)c(OC)c1)C(C#N)=C(N)O2 (stereo not given)	8	-3	42*	-1	7
Cc1cccc(C(=O)Oc2ccccc2C=NNC(=O)c2ccc(NC(=O)C(C)(C)C)cc2)c1	·	·	·	·	1
CC(C)c1[nH]nc2c1C(c1cccc(OC(=O)N3CCOCC3)c1)C(C#N)=C(N)O2 (stereo not given)	-1	-2	45*	4	·
CC(=O)c1ccc2c(c1)C1C=CCC1C(C(=O)O)N2 (stereo not given)	·	40*	·	·	6
CCOC(=O)c1sc(N(Cc2ccccc2)C(=O)COC(=O)c2ccccc2O)nc1C	6	-4	-2	1	·
CCCCCn1nc(-c2ccccc2)c2nc3ccccc3nc21	-2	0	-56	38*	·

Screens (PubChem)
